Test system: Vero E6 infected with SARS-CoV-2
Assay: inhibition of SARS-CoV-2 cytopathic effect; higher = more antiviral protection, active = above 15
Settings: 48 h

Measured: inhibition of SARS-CoV-2 cytopathic effect

CO[C@@]1(NC(=O)CSCC#N)C(=O)N2C(C(=O)O)=C(CSc3nnnn3C)CS[C@@H]21 [cefmetazole]
inactive: 1 nM 1.84% | 8.33 nM 1.39% | 100 nM 1.15% | 833.33 nM 2.93% | 10000 nM 2.49%

CN1CCC[C@@H](CC2c3ccccc3Sc3ccccc32)C1 (racemic) [metixene]
inactive: 1 nM -0.25% | 8.33 nM 1.09% | 100 nM 1.62% | 833.33 nM -0.01%
active: 10000 nM 42.2%

O=C(OOC(=O)c1ccccc1)c1ccccc1 [benzoyl-peroxide]
inactive: 1 nM 2.98% | 8.33 nM 2.38% | 100 nM -1.92% | 833.33 nM -1.86% | 10000 nM -0.05%

NC(=O)NC1NC(=O)NC1=O (stereo not given) [allantoin]
inactive: 1 nM -0.84% | 8.33 nM -1.51% | 100 nM -2.49% | 833.33 nM -1.11% | 10000 nM 1.18%

CC1Oc2cc(cnc2N)-c2c(nn(C)c2C#N)CN(C)C(=O)c2ccc(F)cc21 (stereo not given)
inactive: 1 nM -0.41% | 8.33 nM 1.22% | 100 nM 0.495% | 833.33 nM -2.23% | 10000 nM 0.255%

— the supplement of paper PMC13380429
